Laboratory results taken from PubChem BioAssay AID463173 (ICCB-Longwood Screening Facility, Harvard Medical School, 2010).
In all, about 52,000 compounds went through this assay and about 4,300 (8.3%) were called active. For the sample, actives were picked, then their nearest neighbours and some compounds at random. Values without a mark were called inactive. Rule as the data show it: active = survival mostly below about 52% (no sharp cut-off); inactive = mostly above about 56%.

Each compound was assayed on DeltatarO mutant (assay: S. aureus survival, RN4220 and DeltatarO strains – OD600, teichoic acid synthesis inhibitors, primary screen (AID 463173)). Settings: S. aureus RN4220 wild type/DeltatarO growth, OD600, 18 h, hits give low values, screened at 18.75 µg/mL (by protocol).

Compared with `CCOC(=O)c1[nH]c2ccccc2c1NC(=O)c1ccc(Br)cc1`, `CCOC(=O)c1c(NC(C)=O)sc2c(NC(C)=O)cccc12` is lower in survival: 95% for the first, 69% for the second.

Compared with `Cc1cccc(-c2nc3nc(C)cc(NCc4ccccc4Cl)n3n2)c1`, `O=C(CCn1cnc2ccccc2c1=O)NCc1ccccc1Cl` is higher in survival: 74% for the first, 77% for the second.

Compared with `COc1ccccc1C(=O)Nc1ccc(C(=O)OCc2cc(=O)n3nc(C4CC4)sc3n2)cc1`, `Cc1ccccc1-c1nn2c(=O)cc(CN3CCN(C(=O)c4ccccc4Br)CC3)nc2s1` is higher in survival: 72% for the first, 116% for the second.

Going from `Cc1ccccc1C1C(C#N)=C(N)NC(S)=C1C#N` (stereo unspecified) to `Cc1cccc(OCC(=O)N(Cc2cccs2)c2ccc(Cl)cc2)c1C`, the survival falls from 93% to 61%.

Compared with `CCC(=O)N1c2ccccc2CC1C(=O)NCCc1cc(OC)c(OC)c(OC)c1` (stereo unspecified), `COc1ccc(CCNC(=O)c2cc3c(=O)[nH]c4ccc(C)cc4c3s2)cc1OC` is lower in survival: 129% for the first, 64% for the second.

Going from `CC(c1ccccc1F)n1cc(C(=O)NCCCn2ccnc2)nn1` (stereo unspecified) to `COc1ccccc1NC(=O)CCn1cnc2ccccc2c1=O`, the survival falls from 96% to 92%.

First: CCOc1ccc(NC(=O)Cn2cc(C(=O)c3ccc(C)c(C)c3)c(=O)c3cc(OC)c(OC)cc32)cc1
Second: CCc1ccc(NCc2cc3ccc(OC)cc3n(CC(=O)Nc3ccccc3OC)c2=O)cc1
The survival of the first is higher: 95% for the first, 79% for the second.

Compared with `COc1ccc(CNC(=O)c2cc3c(=O)oc4ccc(C)cc4c3s2)c(OC)c1`, `COc1ccc(CNC(=O)c2cc3c(=O)n(Cc4ccco4)ccc3nc2C)c(OC)c1` is lower in survival: 86% for the first, 67% for the second.

Compared with `CC1CCC(NC(=O)CCc2cn(Cc3ccc(F)cc3)c3ccccc23)CC1` (stereo unspecified), `COc1ccc(Cn2c(C(=O)O)c(CNC3CCC(C)CC3)c3ccc(C)cc32)cc1` (stereo unspecified) is higher in survival: 60% for the first, 115% for the second.

Going from `CCCCSC1=NC(C)(C)CC(C)O1` (stereo unspecified) to `CCN1C(=O)C2C(c3ccc(F)cc3)NC(CCSC)(C(=O)OC)C2C1=O` (stereo unspecified), the survival falls from 79% to 54%.

Compared with `CCCC12CN3CC(C)(CN(C1)C3c1ccc(CC)cc1)C2=O` (stereo unspecified), `CCCC12CN3CC(CCC)(CN(C1)C3c1ccc(OCc3ccccc3)cc1)C2=O` (stereo unspecified) is higher in survival: 87% for the first, 112% for the second.

Going from `COc1cccc(N2CCN(C(=O)c3nn(C)c4c3CSc3ccc(C)cc3-4)CC2)c1` to `COC(=O)c1cnc(N2CCN(c3ccc(F)cc3)CC2)c2ccccc12`, the survival falls from 117% to 80%.

First: COC(=O)c1ccc2c(=O)n(CCCCCC(=O)NCc3ccc(OC)cc3)c(=O)[nH]c2c1
Second: COc1ccc(CNC(=O)c2cc3c(=O)n(Cc4ccc(OC)cc4)ccc3nc2C)cc1
The survival of the first is higher: 71% for the first, 66% for the second.

Compared with `Cc1noc(-c2ccc(-c3noc(-c4ccc(F)cc4)n3)cc2)n1`, `Cc1noc(-c2ccc(-c3noc(-c4ccc(Cl)cc4)n3)cc2)n1` is lower in survival: 72% for the first, 66% for the second.

Going from `Cc1nc(-c2ccc(S(=O)(=O)NCc3ccc(N(C)C)cc3)cc2)co1` to `CCOC(=O)c1cc(S(=O)(=O)NCc2ccc(Cl)cc2)[nH]n1`, the survival rises from 83% to 87%.

First: CCOc1ccc(C(c2c(O)cc(C)n(Cc3ccco3)c2=O)N2CCN(c3ccccc3)CC2)cc1 (stereo unspecified)
Second: O=S(=O)(c1ccc(Cl)cc1)c1nc(-c2ccccc2)oc1N1CCN(c2ccccc2)CC1
The survival of the first is lower: 75% for the first, 86% for the second.

Going from `COc1ccc(-c2nc(S(=O)(=O)c3ccc(Cl)cc3)c(N3CCCCCC3)o2)cc1` to `O=C(C1COc2cc(S(=O)(=O)Nc3ccc(Cl)cc3)ccc2O1)N1CCCC1` (stereo unspecified), the survival falls from 76% to 71%.

First: O=C(O)c1ccc(CNCc2ccccc2Cl)s1
Second: CC(C)(C)OC(=O)N1CCC(c2c(C(=O)NCc3ccco3)cnn2-c2ccccc2Cl)CC1
The survival of the first is higher: 88% for the first, 76% for the second.

Going from `Cc1ccc(C(=O)N2C(C)CCCC2C)c(Cl)c1` (stereo unspecified) to `CCc1ccc(-c2nn(CC(=O)NC3CCCCC3)c3c2cnc2ccc(C)cc23)cc1`, the survival falls from 70% to 69%.

Compared with `CNC(=O)CN(C#N)c1nc(N(C)C)nc(N(C)C)n1`, `COC(=O)CN(C#N)c1nc(C)cc(C)n1` is higher in survival: 87% for the first, 94% for the second.

Going from `Cc1nc(SCc2cc(=O)c3cccc(F)c3[nH]2)n[nH]1` to `Cn1c(=O)[nH]c2cc(-c3noc(-c4cccc(Cl)c4)n3)ccc21`, the survival falls from 94% to 87%.

Compared with `CCOC(=O)c1c(N)sc2c1CN(C(=O)OC)N(C(=O)OC)C2`, `COc1ccc(NC(=O)c2cc3c(=O)n(Cc4cccnc4)ccc3nc2C)c(OC)c1` is lower in survival: 112% for the first, 83% for the second.

Compared with `COc1ccc(NC(=O)c2cc3c(=O)n(Cc4ccco4)ccc3nc2C)c(OC)c1`, `COc1ccc(Cn2ccc3nc(C)c(C(=O)Nc4ccc(OC)cc4)cc3c2=O)cc1` is higher in survival: 81% for the first, 89% for the second.

First: COc1ccc(Cn2ccc3nc(C)c(C(=O)Nc4ccc(OC(F)(F)F)cc4)cc3c2=O)cc1
Second: CCc1ccc2ncc3c(-c4ccc(C)cc4)nn(CC(=O)Nc4ccc(C)cc4)c3c2c1
The survival of the first is higher: 92% for the first, 55% for the second.

Going from `COc1ccccc1Nc1ncnc2scc(-c3ccc(F)cc3)c12` to `Cc1ccc2ncc3c(-c4ccc(F)cc4)nn(CC(=O)Nc4ccccc4C)c3c2c1`, the survival falls from 115% to 101%.

Compared with `Cc1c2cnn(CC(=O)NCc3ccc(Cl)cc3)c(=O)c2c(C)n1Cc1ccc(F)cc1`, `Cc1ccc(C)c(NC(=O)Cn2ncc3c(C)n(Cc4ccc(F)cc4)c(C)c3c2=O)c1` is higher in survival: 62% for the first, 71% for the second.

Compared with `COc1ccc(OCC(=O)N(Cc2cccs2)c2ccc(OC)cc2)cc1`, `COc1ccc(N(Cc2cccs2)C(=O)COc2ccc(C(C)C)cc2)cc1` is higher in survival: 66% for the first, 80% for the second.

Compared with `COc1ccc(N(Cc2cccs2)C(=O)COc2cc(C)c(Cl)c(C)c2)cc1`, `COc1ccc(C2CC(=O)c3cc(-c4nc(-c5cccc([N+](=O)[O-])c5)cs4)c(=O)n(-c4ccc(C)c(C)c4)c3C2)cc1` (stereo unspecified) is higher in survival: 65% for the first, 156% for the second.

Compared with `Cc1cc(C)c2c(CC(=O)Nc3ccc(S(=O)(=O)N4CCCCC4)cc3)coc2c1`, `CCN(CC)c1ccc(NC(=O)C2CCN(S(=O)(=O)c3ccc4c(c3)oc(=O)n4C)CC2)c(C)c1` is higher in survival: 76% for the first, 90% for the second.

Compared with `CC(=O)O/N=C1/CC(C)(C)Cc2onc(C)c21`, `Cc1oc(CC(C)C)cc1C(=O)O` is higher in survival: 76% for the first, 104% for the second.

First: Cc1ccc(-c2nc(-c3cc4cccc(OCc5ccccc5F)c4oc3=O)no2)cc1
Second: CCc1ccc2ncc3c(-c4ccc(C)cc4)nn(CC(=O)NCc4ccccc4)c3c2c1
The survival of the first is higher: 60% for the first, 57% for the second.

Going from `COc1ccc(C2c3[nH]c4ccccc4c3CCN2C(=O)CCC2CCCC2)cc1` (stereo unspecified) to `CCOc1ccc(-c2nn(CC(=O)NC3CCCC3)c3c2cnc2ccc(F)cc23)cc1`, the survival rises from 95% to 144%.

Compared with `CN(C(=O)CSc1nc(-c2ccco2)cc(C(F)(F)F)n1)c1ccccc1`, `O=C(Cn1nc(-c2ccccc2)c2cnc3ccc(F)cc3c21)NC1CCCC1` is higher in survival: 92% for the first, 102% for the second.

Going from `COc1ccc(N2C(=O)CS(=O)(=O)C23C(=O)N(Cc2c(F)cccc2Cl)c2ccccc23)cc1` (stereo unspecified) to `CCCN1c2cccc3cccc(c23)S1(=O)=O`, the survival rises from 86% to 101%.

Going from `Cc1ccc(-c2nn(CC(=O)NC3CCCC3)c3c2cnc2ccc(F)cc23)cc1C` to `CCc1ccc(-c2nn(CC(=O)NC3CCCC3)c3c2cnc2ccc(F)cc23)cc1`, the survival rises from 93% to 105%.

Compared with `CCc1ccc(-c2nn(CC(=O)NC3CCCCC3)c3c2cnc2ccc(F)cc23)cc1`, `CCc1ccc(-c2nn(CC(=O)Nc3ccccc3C)c3c2cnc2ccc(C)cc23)cc1` is lower in survival: 72% for the first, 70% for the second.

In the case of `COc1ccc(CNC(=O)c2cc3c(=O)[nH]c4ccc(C)cc4c3s2)c(OC)c1`, the survival is reported as 44% (active).
In the case of `CCCC12CN3CC(CCC)(CN(C1)C3c1ccc(OC(C)C)cc1)C2=O` (stereo unspecified), the survival is reported as 21% (active).
`Cc1noc(-c2ccc(-c3noc(-c4ccccc4)n3)cc2)n1` was tested, and the survival was -4% (active).
For `Cc1ccc(S(=O)(=O)c2nc(-c3ccc(Cl)cc3)oc2N2CCCCCC2)cc1`, the survival was 36% (active).
For `Cc1ccc(-c2nc(S(=O)(=O)c3ccc(Cl)cc3)c(N3CCCCC3)o2)cc1`, the survival was 11% (active).
With `COC(=O)CN(C#N)c1nc(SC)nc(N(C)C)n1` the survival was 52% (active).
For `CCOC(=O)c1c(N)sc2c(OC)c(Br)ccc12`, the survival was 1% (active).
`COc1ccc(Cn2ccc3nc(C)c(C(=O)Nc4ccc(F)cc4)cc3c2=O)cc1` was tested, and the survival was 20% (active).
`COc1ccc(Cn2ccc3nc(C)c(C(=O)NCc4ccc(OC)cc4OC)cc3c2=O)cc1` was tested, and the survival was 25% (active).
With `COc1ccc(Cn2ccc3nc(C)c(C(=O)Nc4ccc(OC)cc4OC)cc3c2=O)cc1` the survival was 8% (active).
In the case of `CC(=O)c1ccc(NC(=O)Cn2ncc3c(C)n(Cc4ccc(F)cc4)c(C)c3c2=O)cc1`, the survival is reported as 60% (active).
For `COc1ccc(N(Cc2cccs2)C(=O)COc2cccc(C)c2C)cc1`, the survival was 17% (active).
For `COc1ccc(N(Cc2cccs2)C(=O)COc2cccc(Cl)c2)cc1`, the survival was 42% (active).
With `COc1ccccc1CNC(=O)CCn1cnc2ccccc2c1=O` the survival was -5% (active).
`Cc1ccc(-c2nn(CC(=O)NC3CCCCC3)c3c2cnc2ccc(F)cc23)cc1C` was tested, and the survival was 0% (active).
With `CCCNC(=O)Cn1nc(-c2ccc(C)cc2)c2cnc3ccc(CC)cc3c21` the survival was 37% (active).
`Cc1ccccc1NC(=O)Cn1nc(-c2ccc(F)cc2)c2cnc3ccccc3c21` was tested, and the survival was 25% (active).
In the case of `CCc1ccc(-c2nn(CC(=O)NC3CCCC3)c3c2cnc2ccc(C)cc23)cc1`, the survival is reported as 37% (active).
For `COc1ccc(-c2nn(CC(=O)NC3CCCC3)c3c2cnc2ccc(F)cc23)cc1`, the survival was 46% (active).
